Measured values taken from the supplement of paper PMC4466140.

B1: unnamed (peptide)
chain: KWVRRPKLMTPLTFS
B2: unnamed (peptide)
chain: SRSKPLPLTPNSKYN

Target: CaNbp2
Experiment: SPOT peptide array binding signal intensity (averaged, normalized) (arbitrary units (background-subtracted, floor 0; scale differs between SH3 domains)); higher = stronger binding of the SH3 domain to the peptide
Outline: (§1)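 Spot intensities were captured after detection with anti-GST antibody, an HRP-linked anti-mouse secondary and luminol, and quantified with Genespotter. The probes were GST-fused SH3 domains from four yeast species, produced in E. coli BL21(DE3), purified on glutathione Sepharose and incubated at 10 μg/ml overnight at 4°C on cellulose-bound synthetic 15-mer peptides with cysteines replaced by serines. Binding signal is the normalized, background-subtracted spot intensity averaged over replicates, and its arbitrary units differ between domains.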

Row | Binder | SPOT peptide array binding signal intensity
1 | B1 | 757
2 | B2 | 19.5

Target: CaRvs167
Experiment: as above
Outline: as §1

Row | Binder | SPOT peptide array binding signal intensity
3 | B1 | 162
4 | B2 | 6.17

Target: CaRvs167-3
Experiment: as above
Outline: as §1

Row | Binder | SPOT peptide array binding signal intensity
5 | B1 | 27.8
6 | B2 | 2.75

Target: CaSho1
Experiment: as above
Outline: as §1

Row | Binder | SPOT peptide array binding signal intensity
7 | B1 | 522
8 | B2 | 3190

Target: CaSla1-D1-D2
Experiment: as above
Outline: as §1

Row | Binder | SPOT peptide array binding signal intensity
9 | B1 | 623
10 | B2 | 1430

Target: CaSla1-D3
Experiment: as above
Outline: as §1

Row | Binder | SPOT peptide array binding signal intensity
11 | B1 | 264
12 | B2 | 1.5

Target: ScAbp1
Experiment: as above
Outline: as §1

Row | Binder | SPOT peptide array binding signal intensity
13 | B1 | 103
14 | B2 | 332

Target: ScBbc1
Experiment: as above
Outline: as §1

Row | Binder | SPOT peptide array binding signal intensity
15 | B1 | 23
16 | B2 | 2.5

Target: ScBem1-D1
Experiment: as above
Outline: as §1

Row | Binder | SPOT peptide array binding signal intensity
17 | B1 | 91.5
18 | B2 | 8

Target: ScBzz1-D1
Experiment: as above
Outline: as §1

Row | Binder | SPOT peptide array binding signal intensity
19 | B1 | 50.5
20 | B2 | 98.5

Target: ScBzz1-D2
Experiment: as above
Outline: as §1

Row | Binder | SPOT peptide array binding signal intensity
21 | B1 | 59
22 | B2 | 89

Target: ScCyk3
Experiment: as above
Outline: as §1

Row | Binder | SPOT peptide array binding signal intensity
23 | B1 | 64.5
24 | B2 | 5

Target: ScFus1
Experiment: as above
Outline: as §1

Row | Binder | SPOT peptide array binding signal intensity
25 | B1 | 1090
26 | B2 | 8

Target: ScHof1
Experiment: as above
Outline: as §1

Row | Binder | SPOT peptide array binding signal intensity
27 | B1 | 3.75
28 | B2 | ≤ 0

Target: ScHse1
Experiment: as above
Outline: as §1

Row | Binder | SPOT peptide array binding signal intensity
29 | B1 | 1650
30 | B2 | 30

Target: ScLsb1
Experiment: as above
Outline: as §1

Row | Binder | SPOT peptide array binding signal intensity
31 | B1 | 132
32 | B2 | ≤ 0

Target: ScLsb2
Experiment: as above
Outline: as §1

Row | Binder | SPOT peptide array binding signal intensity
33 | B1 | 15.5
34 | B2 | 1

Target: ScLsb3
Experiment: as above
Outline: as §1

Row | Binder | SPOT peptide array binding signal intensity
35 | B1 | 166
36 | B2 | ≤ 0

Target: ScLsb4
Experiment: as above
Outline: as §1

Row | Binder | SPOT peptide array binding signal intensity
37 | B1 | 32.5
38 | B2 | 12

Target: ScMyo3
Experiment: as above
Outline: as §1

Row | Binder | SPOT peptide array binding signal intensity
39 | B1 | 3.5
40 | B2 | ≤ 0

Target: ScMyo5
Experiment: as above
Outline: as §1

Row | Binder | SPOT peptide array binding signal intensity
41 | B1 | 5.25
42 | B2 | 2

Target: ScNbp2
Experiment: as above
Outline: as §1

Row | Binder | SPOT peptide array binding signal intensity
43 | B1 | 818
44 | B2 | 20

Target: ScPex13
Experiment: as above
Outline: as §1

Row | Binder | SPOT peptide array binding signal intensity
45 | B1 | 56.8
46 | B2 | 39

Target: ScRvs167
Experiment: as above
Outline: as §1

Row | Binder | SPOT peptide array binding signal intensity
47 | B1 | 121
48 | B2 | 2.33

Target: ScSho1
Experiment: as above
Outline: as §1

Row | Binder | SPOT peptide array binding signal intensity
49 | B1 | 1880
50 | B2 | 3960

Target: ScSla1-D1-D2
Experiment: as above
Outline: as §1

Row | Binder | SPOT peptide array binding signal intensity
51 | B1 | 735
52 | B2 | 156

Target: ScSla1-D3
Experiment: as above
Outline: as §1

Row | Binder | SPOT peptide array binding signal intensity
53 | B1 | 161
54 | B2 | 28.2

Target: SpAbp1-D1
Experiment: as above
Outline: as §1

Row | Binder | SPOT peptide array binding signal intensity
55 | B1 | 289
56 | B2 | 872

Target: SpBbc1
Experiment: as above
Outline: as §1

Row | Binder | SPOT peptide array binding signal intensity
57 | B1 | 7
58 | B2 | 6.5

Target: SpBzz1-D1
Experiment: as above
Outline: as §1

Row | Binder | SPOT peptide array binding signal intensity
59 | B1 | 176
60 | B2 | 578

Target: SpBzz1-D2
Experiment: as above
Outline: as §1

Row | Binder | SPOT peptide array binding signal intensity
61 | B1 | 0.5
62 | B2 | 1.25

Target: SpCyk3
Experiment: as above
Outline: as §1

Row | Binder | SPOT peptide array binding signal intensity
63 | B1 | 7
64 | B2 | 5

Target: SpHof1
Experiment: as above
Outline: as §1

Row | Binder | SPOT peptide array binding signal intensity
65 | B1 | 158
66 | B2 | 1490

Target: SpHof1-2
Experiment: as above
Outline: as §1

Row | Binder | SPOT peptide array binding signal intensity
67 | B1 | 17
68 | B2 | 1710

Target: SpHof1-3
Experiment: as above
Outline: as §1

Row | Binder | SPOT peptide array binding signal intensity
69 | B1 | 450
70 | B2 | 1310

Target: SpHse1
Experiment: as above
Outline: as §1

Row | Binder | SPOT peptide array binding signal intensity
71 | B1 | 666
72 | B2 | 37.5

Target: SpLsb1
Experiment: as above
Outline: as §1

Row | Binder | SPOT peptide array binding signal intensity
73 | B1 | 466
74 | B2 | 1

Target: SpLsb4
Experiment: as above
Outline: as §1

Row | Binder | SPOT peptide array binding signal intensity
75 | B1 | 500
76 | B2 | 17

Target: SpMyo1
Experiment: as above
Outline: as §1

Row | Binder | SPOT peptide array binding signal intensity
77 | B1 | 8.75
78 | B2 | 10.5

Target: SpNbp2
Experiment: as above
Outline: as §1

Row | Binder | SPOT peptide array binding signal intensity
79 | B1 | 558
80 | B2 | 11

Target: SpPex13
Experiment: as above
Outline: as §1

Row | Binder | SPOT peptide array binding signal intensity
81 | B1 | 217
82 | B2 | 5

Target: SpRvs167
Experiment: as above
Outline: as §1

Row | Binder | SPOT peptide array binding signal intensity
83 | B1 | 34.2
84 | B2 | 12.3

Target: SpSla1-D1-D2
Experiment: as above
Outline: as §1

Row | Binder | SPOT peptide array binding signal intensity
85 | B1 | 1.5
86 | B2 | 844

Target: SpSla1-D3
Experiment: as above
Outline: as §1

Row | Binder | SPOT peptide array binding signal intensity
87 | B1 | 62
88 | B2 | 0.5

Target: AgAbp1
Experiment: as above
Outline: as §1

Row | Binder | SPOT peptide array binding signal intensity
89 | B2 | 197

Target: AgBbc1
Experiment: as above
Outline: as §1

Row | Binder | SPOT peptide array binding signal intensity
90 | B2 | 15.2

Target: AgBem1-D1
Experiment: as above
Outline: as §1

Row | Binder | SPOT peptide array binding signal intensity
91 | B2 | 16

Target: AgBzz1-D1
Experiment: as above
Outline: as §1

Row | Binder | SPOT peptide array binding signal intensity
92 | B2 | 195

Target: AgBzz1-D2
Experiment: as above
Outline: as §1

Row | Binder | SPOT peptide array binding signal intensity
93 | B2 | 111

Target: AgCyk3
Experiment: as above
Outline: as §1

Row | Binder | SPOT peptide array binding signal intensity
94 | B2 | 1

Target: AgFus1
Experiment: as above
Outline: as §1

Row | Binder | SPOT peptide array binding signal intensity
95 | B2 | 6.5

Target: AgHof1
Experiment: as above
Outline: as §1

Row | Binder | SPOT peptide array binding signal intensity
96 | B2 | 24.2

Target: AgHse1
Experiment: as above
Outline: as §1

Row | Binder | SPOT peptide array binding signal intensity
97 | B2 | 10.5

Target: AgLsb1
Experiment: as above
Outline: as §1

Row | Binder | SPOT peptide array binding signal intensity
98 | B2 | 1

Target: AgLsb4
Experiment: as above
Outline: as §1

Row | Binder | SPOT peptide array binding signal intensity
99 | B2 | 9

Target: AgMyo5
Experiment: as above
Outline: as §1

Row | Binder | SPOT peptide array binding signal intensity
100 | B2 | ≤ 0

Target: AgNbp2
Experiment: as above
Outline: as §1

Row | Binder | SPOT peptide array binding signal intensity
101 | B2 | 8.5

Target: AgRvs167
Experiment: as above
Outline: as §1

Row | Binder | SPOT peptide array binding signal intensity
102 | B2 | 1.67

Target: AgSho1
Experiment: as above
Outline: as §1

Row | Binder | SPOT peptide array binding signal intensity
103 | B2 | 3200

Target: AgSla1-D1-D2
Experiment: as above
Outline: as §1

Row | Binder | SPOT peptide array binding signal intensity
104 | B2 | 21.5

Target: AgSla1-D3
Experiment: as above
Outline: as §1

Row | Binder | SPOT peptide array binding signal intensity
105 | B2 | 8.5

Target: CaAbp1-D1
Experiment: as above
Outline: as §1

Row | Binder | SPOT peptide array binding signal intensity
106 | B2 | 64

Target: CaAbp1-D2
Experiment: as above
Outline: as §1

Row | Binder | SPOT peptide array binding signal intensity
107 | B2 | 249

Target: CaBbc1
Experiment: as above
Outline: as §1

Row | Binder | SPOT peptide array binding signal intensity
108 | B2 | 30

Target: CaBem1-D1
Experiment: as above
Outline: as §1

Row | Binder | SPOT peptide array binding signal intensity
109 | B2 | 29.5

Target: CaBzz1-D1
Experiment: as above
Outline: as §1

Row | Binder | SPOT peptide array binding signal intensity
110 | B2 | 384

Target: CaBzz1-D2
Experiment: as above
Outline: as §1

Row | Binder | SPOT peptide array binding signal intensity
111 | B2 | 162

Target: CaCyk3
Experiment: as above
Outline: as §1

Row | Binder | SPOT peptide array binding signal intensity
112 | B2 | 4

Target: CaFus1
Experiment: as above
Outline: as §1

Row | Binder | SPOT peptide array binding signal intensity
113 | B2 | 83

Target: CaHof1
Experiment: as above
Outline: as §1

Row | Binder | SPOT peptide array binding signal intensity
114 | B2 | ≤ 0

Target: CaHse1
Experiment: as above
Outline: as §1

Row | Binder | SPOT peptide array binding signal intensity
115 | B2 | 8.25

Target: CaLsb1
Experiment: as above
Outline: as §1

Row | Binder | SPOT peptide array binding signal intensity
116 | B2 | 0.5

Target: CaLsb4
Experiment: as above
Outline: as §1

Row | Binder | SPOT peptide array binding signal intensity
117 | B2 | 10.5

Target: CaMyo5
Experiment: as above
Outline: as §1

Row | Binder | SPOT peptide array binding signal intensity
118 | B2 | 10
